Measurements reported in PubChem BioAssay AID1117319 (Southern Research Institute, 2015).
Where “and” joins values, the source holds several entries; their conditions need not be identical. Equal values may be shown once. Out of some 260,000 compounds screened, about 1,500 (0.58%) were called active. Not shown: some 5% with an inconclusive outcome.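 How the source made its calls: active means inhibition above a set limit at one or more doses, reproduced on every date tested; inconclusive means results disagree between test dates, or hit never tested in dose response; inactive means the rest.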 The list is a sample of the results. Measured potencies and affinities stand elsewhere.

molecular target: Virion infectivity factor (Human immunodeficiency virus type 1 group M subtype B (isolate BH10)) + Virion infectivity factor (Human immunodeficiency virus type 1 group M subtype B (isolate BRU/LAI)) + Virion infectivity factor (Human immunodeficiency virus type 1 group M subtype B (isolate PCV12)) + Virion infectivity factor (Human immunodeficiency virus type 1 group M subtype B (isolate HXB2)) + DNA dC->dU-editing enzyme APOBEC-3G (Homo sapiens) (UniProt P69720+P69721+P69722+P69723+Q9HC16); test: HIV-1 Vif–A3G interaction blockers – biochemical, TR-FRET, GST-Vif 1-94, biotin-A3G peptide, dose response retest, primary screen (AID 1117319); settings: TR-FRET GST-Vif / biotin-A3G peptide binding; hits give high values;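 further: Vif residues 1-94 fused to GST binding biotinylated APOBEC3G peptide 110-148; 0% = full assay without inhibitor and 100% = GST in place of GST-Vif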

inhibition, inactive:
CN1C(=O)C(N=Nc2ccccc2C(=O)O)N(C)C1=S (stereo not given) 30.3%, Cc1ccc(SCC(=O)N(C)CC(=O)Nc2cccc(F)c2)cc1 0.72%, COc1cccc(-n2c(SC)nnc2-c2cnccn2)c1 -0.18%, CCN(CC(=O)Nc1cc(Cl)ccc1C)C(=O)c1ccc2c(=O)n3c(nc2c1)CCC3 2.7%, CN(C)Cc1cn(CCC(=O)O)c2ccccc12 -3.96%, O=C1OC/C(=C(/O)c2ccc(Cl)cc2)C1=O -8.18%, O=C1/C(=C/c2cccnc2)SC(=S)N1c1ccccc1 8.11%, Cc1cccc(N2C(=O)/C(=C/c3cccnc3)SC2=S)c1 -1.54%, O=C1/C(=C/c2cccs2)SC(=S)N1c1ccccc1 -6.53%, Cc1ccc(/C=C2\SC(=S)N(Cc3ccccc3)C2=O)o1 29.5%, Cc1ccc(/C=C2\SC(=S)N(c3cccnc3)C2=O)cc1 21.1%, O=C(O)c1ccc(/C=C2/SC(=S)N(Cc3ccccc3)C2=O)cc1 -0.52%, Cc1nn(C)c(C(=O)NNC(=S)Nc2ccc(F)cc2)c1[N+](=O)[O-] -3.65%, CCn1cnc2cc(NC(=O)c3ccc(C)cc3)ccc21 -2%, COCCn1c(SCC(=O)N2CCCc3ccccc32)nc2cccnc21 -1.26%, C/C(=N\S(=O)(=O)c1ccc(C)cc1)NC(=S)Nc1ccccc1 -0.88%, Cc1ccsc1C(=O)OCC(=O)Nc1cccc(S(=O)(=O)N2CCOCC2)c1 2.2%, Cc1cc(C(=O)OC(C)C(=O)NC2CCCCC2C)c2ccccc2n1 (stereo not given) -2.6%, Cc1ccc(C)c(Nc2nc(-c3ccncc3)nc3ccccc23)c1 -7.92%, O=C(OCc1ccccn1)c1ccc(COc2ccc3ccccc3c2)o1 14.9%, CCCCCCNC(=O)C(C#N)c1nc2ccccc2nc1N1CCOCC1 (stereo not given) 5.51%, N#CC(C(=O)NCCc1ccccc1)c1nc2ccccc2nc1N1CCOCC1 (stereo not given) -2.43%, Cc1nn(-c2ccccc2)c2sc(C(=O)N3CCCCC3)cc12 -2.58%, CCCCN1C(=O)C(=O)N(CC(=O)c2ccc[nH]2)C1=O 5.74%, CCOC(=O)N1CCC(n2c(SCC(=O)Nc3nccs3)nc3ccsc3c2=O)CC1 -7.21% and 20.2%, COc1ccc(NC(=S)NCc2cccs2)cc1 0.47%, CCN(CC(=O)Nc1c(C(=O)OC)[nH]c2ccc(Cl)cc12)c1ccc2c(c1)OCO2 0.99%, COC(=O)c1[nH]c2ccccc2c1NC(=O)CN1CCN(Cc2ccc3c(c2)OCO3)CC1 -1.82%, COc1ccc(OCCN(C)C(=O)c2cccc(S(=O)(=O)N(C)c3ccccc3)c2)cc1 -4.53%, CN(C)c1ccc(/C=C/C=C2/SC(=S)N(c3ccccc3)C2=O)cc1 19.3%, O=C1S/C(=C\c2cccs2)C(=O)N1c1ccc(O)cc1 -10.4%, O=C(O)c1ccc(N2C(=O)/C(=C/C=C/c3ccccc3)SC2=S)cc1 7.15%, Cn1cccc1/C=C1\SC(=O)N(c2ccc(O)cc2)C1=O 4.46%, CC1(C)N=C(c2ccc(Cl)cc2)C(=O)N1 -0.69%, CNC(=O)c1ccsc1NC(=O)C1CCCN1S(=O)(=O)c1cccs1 (stereo not given) -0.6%, Cc1ccccc1-c1ccc(/C=C2/SC(N3CCOCC3)=NC2=O)o1 6.07%, NC1=NC(=O)/C(=C/c2cccs2)S1 10%, O=C1N=C(N2CCOCC2)S/C1=C\c1cccs1 -6.4%, O=C1N=C(N2CCCC2)S/C1=C\c1ccccc1 27.9%, NC1=NC(=O)C(=Cc2ccccc2)S1 1.08%, O=C1N=C(N2CCOCC2)S/C1=C\c1ccc(-c2ccccc2Cl)o1 21.8%, Cc1ccc(-c2ccc(/C=C3\SC(N4CCOCC4)=NC3=O)o2)cc1 6.18%, O=C1N=C(N2CCOCC2)S/C1=C/c1cccs1 1.92%, O=C(CCc1nnc(CCc2ccccc2)o1)N1CCCCC1CCn1cccn1 (stereo not given) -2.83%, CC(=O)NCCn1c(SCc2ccc(C)cc2C)nc2ccccc2c1=O -4.41%, COCc1cc(=O)[nH]c(N2CCN(C(=O)c3ccco3)CC2)n1 -8.81%, CCOc1ccc(NC(=O)c2cc3c(=O)n(C)c4ccccc4c3n2C)cc1 -12%, O=C(CNC(=O)c1cc2ccccc2o1)NCc1cccs1 15.4%, Clc1ccc(NCn2cncn2)nc1 10.8%, CCc1cccc(C)c1NC(=O)CO/N=C(\C)c1cc2ccccc2o1 -0.14%, CC(OC(=O)CCC1CCCCC1)C(=O)Nc1ccc(S(N)(=O)=O)cc1 (stereo not given) 6.23%, O=C(O)c1cccc(-c2ccccc2)c1O 2.46%, O=C(O)c1cccc2cc(-c3ccccc3)oc(=O)c12 3%, Cc1oc2c(O)c(O)ccc2c(=O)c1-c1cnn(-c2ccccc2)c1 28.2%, Nc1c(O)ccc2c1C(=O)c1ccccc1C2=O 10.2%, CCOC(=O)C(C#N)=C1CCN(Cc2ccccc2)CC1 -5.62%, Cc1ccc(C(=O)NC(=S)Nc2ccc(S(=O)(=O)N3CCN(C)CC3)cc2)cc1 1.48%, CN1CCN(S(=O)(=O)c2ccc(NC(=S)NC(=O)c3ccccc3)cc2)CC1 0.13%, COc1ccc(CNC(=O)COC(=O)c2c(NC(C)=O)sc(C)c2C)cc1OC 1.62%, O=C(O)C1CC(=O)N(c2ccc(OCc3ccc(Cl)cc3Cl)cc2)C1 (stereo not given) 4.2%, N#CC(C#N)=c1ccc2c(c1)N1C3=C(CCCC3)CC3CCCCC31N=2 (stereo not given) 20.5%, CC(CCc1ccccc1)NC(=O)C1CCN(S(=O)(=O)N2CCOCC2)CC1 (stereo not given) -3.69%, O=C(O)c1ccc(-n2nc(C(F)(F)F)c3c2CCCC3)cc1 0.77%, COC(=O)c1ccc(-n2nc(C(F)(F)F)c3c2-c2ccoc2CC3)cc1 14.2%, O=C(CCn1c(=S)oc2ccccc21)NC1CCCCCCC1 -0.87%, CCCC1CC(C#N)N(N(C)C)C1=C(C#N)C#N (stereo not given) -4.37%, Cc1ccc(NC(=S)C2=C(O)c3sccc3N(C)S2(=O)=O)cc1 10.2%, CN1c2ccccc2C(O)=C(C(=S)Nc2ccc(F)c(Cl)c2)S1(=O)=O -0.79%, CC(C)n1ncc2c(C(=O)NCCc3ccc(S(N)(=O)=O)cc3)cc(C3CC3)nc21 1.54%, COc1ccc(CCNC(=O)Cn2cnc3c(cnn3C(C)(C)C)c2=O)cc1OC -3.55%, COc1ccc(C(=O)Nc2nc3ccc(S(C)(=O)=O)cc3s2)cc1 -53.8%, Cc1cc(C)nc(NS(=O)(=O)c2ccc(N/C=C/C(=O)c3ccc(Cl)c(Cl)c3)cc2)n1 32.2%, Cc1ccc(NC(=O)COC(=O)c2ccc(S(=O)(=O)N3CCCC3)cc2)cc1 -1.07%, Cc1ccc(C(=O)OCC(=O)Nc2ccc(S(N)(=O)=O)cc2)c(O)c1 -10.3%, Cc1ccc(NC(=O)CNc2cccc(C)c2C)c(C)c1 21.8%, Nc1nc(N)c(N=Nc2ccc(S(N)(=O)=O)cc2)c(=O)[nH]1 1.9%, CN(C)c1ccc(N=Nc2ccc(S(N)(=O)=O)cc2)cc1 5.84%, NS(=O)(=O)c1ccc(N=Nc2c(O)ccc3ccccc23)cc1 9.6%, Cc1c(C#N)c(O)[nH]c(=O)c1N=Nc1ccc(S(N)(=O)=O)cc1 3.16%, CCOC(=O)c1csc(NC(=O)CN2CCOCC2)n1 -8.71%, Cc1cccc(N2CCN(Cc3nc(-c4cccc(Oc5ccccc5)c4)oc3C)CC2)n1 3.4%, CCN(CC)S(=O)(=O)c1cccc(NC(=O)C2SC(=Nc3ccc(C)cc3C)C(C(=O)NCC3CCCO3)=C2N)c1 (stereo not given) 2.72%, Cc1cc2cc(C(=O)N3CCc4c([nH]c5ccccc45)C3c3ccccn3)ccc2o1 (stereo not given) 10.8%, COc1cccc(C2Nc3c(F)cc(Br)cc3C3C=CCC32)c1OC (stereo not given) 5.44%, Cc1ccc(C)c(NC(=O)C2CC=CCC2C(=O)O)c1 (stereo not given) -2.09%, O=C(c1ccccc1)c1ccccc1C(=O)N1CCOCC1 5.31%, O=C(c1ccccc1O)N1CCOCC1 -1.64%, O=C(O)C1C=CC(C(=O)O)c2ccccc21 (stereo not given) -4.89%, COc1ccccc1C1CCN(C(=O)c2ccccc2)CC1 6.08%, CC(=O)N1c2ccc(Cl)cc2C2C=CCC2C1c1cccc2ccccc12 (stereo not given) 19.4%, CCC(C)[C@H](NC(=O)C1CCN(C(=O)[C@H](Cc2ccccc2)NC(=O)OC(C)(C)C)CC1)C(=O)O (stereo not given in full) 7.73%, Cc1ccc(C(=O)NNC(=O)c2ccc3ccccc3c2)cc1 1.23%, O=C(c1ccc(S(=O)(=O)N2CCCCCC2)cc1)N1CCN(c2ccccn2)CC1 -5.37%, Cc1cc(C(=O)N2CCc3c([nH]c4ccccc34)C2c2c(F)cccc2Cl)no1 (stereo not given) -4.57%, O=C(Nc1ccc(S(=O)(=O)N2CCOCC2)cc1)c1cc(-c2ccccc2O)n[nH]1 -5.69%
